Measurements: ChEMBL document CHEMBL1961873, “Compounds: GSK PKIS; Assays: Nanosyn kinase panel” (2012)

Experiments:
[1] = target: T1, Serine/threonine-protein kinase Nek9 (Homo sapiens) (UniProt Q8TD19); settings: at 1 µM;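 also: each value is a mean percent inhibition of NEK9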
T1 sequence (whole entry): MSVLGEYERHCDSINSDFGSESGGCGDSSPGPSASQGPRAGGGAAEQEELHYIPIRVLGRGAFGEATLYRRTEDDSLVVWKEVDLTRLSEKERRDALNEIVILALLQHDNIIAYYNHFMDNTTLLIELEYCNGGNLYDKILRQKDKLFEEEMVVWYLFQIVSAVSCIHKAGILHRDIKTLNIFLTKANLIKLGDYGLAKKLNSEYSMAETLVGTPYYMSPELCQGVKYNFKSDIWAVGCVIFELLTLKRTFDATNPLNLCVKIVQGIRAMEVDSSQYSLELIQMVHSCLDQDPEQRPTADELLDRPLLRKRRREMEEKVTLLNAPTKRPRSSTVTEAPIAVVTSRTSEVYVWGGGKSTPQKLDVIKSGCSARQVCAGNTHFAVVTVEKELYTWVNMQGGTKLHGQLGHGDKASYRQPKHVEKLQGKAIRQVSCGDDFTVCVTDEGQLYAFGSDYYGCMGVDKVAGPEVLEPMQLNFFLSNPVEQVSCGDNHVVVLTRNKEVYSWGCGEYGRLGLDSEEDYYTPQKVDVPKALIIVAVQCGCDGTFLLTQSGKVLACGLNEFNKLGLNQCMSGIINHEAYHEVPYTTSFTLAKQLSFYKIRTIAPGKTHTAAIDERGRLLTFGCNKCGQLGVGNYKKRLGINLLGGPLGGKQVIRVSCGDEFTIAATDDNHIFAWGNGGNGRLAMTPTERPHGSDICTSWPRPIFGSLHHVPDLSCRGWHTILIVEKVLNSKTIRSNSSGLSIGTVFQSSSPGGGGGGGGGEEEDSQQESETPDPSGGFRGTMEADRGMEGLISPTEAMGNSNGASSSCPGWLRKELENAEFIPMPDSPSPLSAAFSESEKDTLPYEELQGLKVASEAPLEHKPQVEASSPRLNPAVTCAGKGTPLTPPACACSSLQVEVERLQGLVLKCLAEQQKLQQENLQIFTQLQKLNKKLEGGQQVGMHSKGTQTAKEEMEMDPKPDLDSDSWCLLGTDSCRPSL

[2] = target: Serine/threonine-protein kinase PLK1 (Homo sapiens) (UniProt P53350); settings: at 0.1 µM
Serine/threonine-protein kinase PLK1 (Homo sapiens), sequence (P53350 whole entry): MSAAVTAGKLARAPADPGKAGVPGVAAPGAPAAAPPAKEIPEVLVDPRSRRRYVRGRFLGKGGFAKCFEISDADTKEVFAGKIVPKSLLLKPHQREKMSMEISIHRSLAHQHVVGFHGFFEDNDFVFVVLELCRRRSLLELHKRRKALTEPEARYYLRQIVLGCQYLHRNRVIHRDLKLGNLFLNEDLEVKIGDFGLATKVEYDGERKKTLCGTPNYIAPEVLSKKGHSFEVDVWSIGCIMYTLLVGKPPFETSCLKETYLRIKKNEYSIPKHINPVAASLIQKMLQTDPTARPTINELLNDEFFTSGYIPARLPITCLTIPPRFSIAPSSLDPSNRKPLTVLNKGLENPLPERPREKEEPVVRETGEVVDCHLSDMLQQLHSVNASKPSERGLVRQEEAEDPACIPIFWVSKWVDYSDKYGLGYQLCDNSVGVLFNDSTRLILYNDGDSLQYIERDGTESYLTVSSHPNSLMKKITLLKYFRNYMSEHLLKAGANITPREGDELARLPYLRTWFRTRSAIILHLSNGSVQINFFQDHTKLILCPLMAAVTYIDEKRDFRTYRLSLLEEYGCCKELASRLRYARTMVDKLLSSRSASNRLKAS

[3] = target: Serine/threonine-protein kinase PLK1 (Homo sapiens) (UniProt P53350); settings: at 1 µM
[4] = target: T2, Dual specificity protein kinase TTK (Homo sapiens) (UniProt P33981); settings: at 0.1 µM
T2 sequence (whole entry): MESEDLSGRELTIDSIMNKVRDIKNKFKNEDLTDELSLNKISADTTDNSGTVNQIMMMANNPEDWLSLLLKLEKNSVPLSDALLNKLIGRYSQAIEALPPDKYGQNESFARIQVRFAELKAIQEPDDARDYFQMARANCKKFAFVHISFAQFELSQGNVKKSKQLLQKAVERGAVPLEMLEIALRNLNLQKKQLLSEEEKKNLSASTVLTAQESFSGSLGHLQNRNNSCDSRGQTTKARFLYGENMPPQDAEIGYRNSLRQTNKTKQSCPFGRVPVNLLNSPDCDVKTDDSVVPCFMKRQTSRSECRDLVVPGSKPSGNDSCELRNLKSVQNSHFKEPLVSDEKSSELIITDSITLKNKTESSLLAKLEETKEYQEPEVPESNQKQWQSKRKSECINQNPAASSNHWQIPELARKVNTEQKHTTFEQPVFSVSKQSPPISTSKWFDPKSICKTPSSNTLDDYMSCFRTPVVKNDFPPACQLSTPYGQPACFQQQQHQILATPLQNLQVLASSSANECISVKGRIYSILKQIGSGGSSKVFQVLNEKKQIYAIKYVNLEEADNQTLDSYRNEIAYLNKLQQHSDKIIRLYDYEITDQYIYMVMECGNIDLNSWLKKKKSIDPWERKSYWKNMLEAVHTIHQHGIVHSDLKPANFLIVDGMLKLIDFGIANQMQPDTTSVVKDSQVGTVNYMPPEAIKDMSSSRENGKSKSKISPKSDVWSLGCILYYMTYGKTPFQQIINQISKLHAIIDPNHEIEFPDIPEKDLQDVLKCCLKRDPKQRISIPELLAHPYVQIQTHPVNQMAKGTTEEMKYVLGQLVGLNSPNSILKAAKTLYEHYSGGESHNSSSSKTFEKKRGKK

[5] = test system: T3, Receptor-type tyrosine-protein kinase FLT3 (Homo sapiens), P36888 [D835Y]; settings: at 1 µM
T3 sequence (whole entry): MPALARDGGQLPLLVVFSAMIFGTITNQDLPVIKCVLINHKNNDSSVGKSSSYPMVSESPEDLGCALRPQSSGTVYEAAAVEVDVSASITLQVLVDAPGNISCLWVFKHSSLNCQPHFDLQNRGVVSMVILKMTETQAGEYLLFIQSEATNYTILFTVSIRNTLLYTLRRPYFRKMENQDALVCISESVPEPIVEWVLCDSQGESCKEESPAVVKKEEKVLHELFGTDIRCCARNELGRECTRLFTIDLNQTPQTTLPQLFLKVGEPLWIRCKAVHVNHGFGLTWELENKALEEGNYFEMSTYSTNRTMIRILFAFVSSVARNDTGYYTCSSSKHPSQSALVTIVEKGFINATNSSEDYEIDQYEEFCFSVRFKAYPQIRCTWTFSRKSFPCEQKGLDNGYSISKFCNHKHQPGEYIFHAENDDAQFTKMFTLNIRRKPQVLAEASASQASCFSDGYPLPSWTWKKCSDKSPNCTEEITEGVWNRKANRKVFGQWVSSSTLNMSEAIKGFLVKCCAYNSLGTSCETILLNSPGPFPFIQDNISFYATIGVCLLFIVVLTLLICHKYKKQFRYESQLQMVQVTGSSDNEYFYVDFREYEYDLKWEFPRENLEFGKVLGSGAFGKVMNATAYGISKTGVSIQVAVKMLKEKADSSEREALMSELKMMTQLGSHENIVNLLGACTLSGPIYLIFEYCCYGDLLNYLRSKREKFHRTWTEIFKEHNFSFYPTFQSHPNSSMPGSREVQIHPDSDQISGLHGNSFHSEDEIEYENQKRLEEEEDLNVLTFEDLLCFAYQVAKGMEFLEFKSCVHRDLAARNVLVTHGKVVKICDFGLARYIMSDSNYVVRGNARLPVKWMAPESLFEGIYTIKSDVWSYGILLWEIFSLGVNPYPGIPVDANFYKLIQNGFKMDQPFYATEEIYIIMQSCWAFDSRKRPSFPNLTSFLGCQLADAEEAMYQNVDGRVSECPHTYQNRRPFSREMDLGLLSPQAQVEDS

[6] = target: Vascular endothelial growth factor receptor 3 (Homo sapiens) (UniProt P35916); settings: at 0.1 µM
Vascular endothelial growth factor receptor 3 (Homo sapiens), sequence (P35916 whole entry): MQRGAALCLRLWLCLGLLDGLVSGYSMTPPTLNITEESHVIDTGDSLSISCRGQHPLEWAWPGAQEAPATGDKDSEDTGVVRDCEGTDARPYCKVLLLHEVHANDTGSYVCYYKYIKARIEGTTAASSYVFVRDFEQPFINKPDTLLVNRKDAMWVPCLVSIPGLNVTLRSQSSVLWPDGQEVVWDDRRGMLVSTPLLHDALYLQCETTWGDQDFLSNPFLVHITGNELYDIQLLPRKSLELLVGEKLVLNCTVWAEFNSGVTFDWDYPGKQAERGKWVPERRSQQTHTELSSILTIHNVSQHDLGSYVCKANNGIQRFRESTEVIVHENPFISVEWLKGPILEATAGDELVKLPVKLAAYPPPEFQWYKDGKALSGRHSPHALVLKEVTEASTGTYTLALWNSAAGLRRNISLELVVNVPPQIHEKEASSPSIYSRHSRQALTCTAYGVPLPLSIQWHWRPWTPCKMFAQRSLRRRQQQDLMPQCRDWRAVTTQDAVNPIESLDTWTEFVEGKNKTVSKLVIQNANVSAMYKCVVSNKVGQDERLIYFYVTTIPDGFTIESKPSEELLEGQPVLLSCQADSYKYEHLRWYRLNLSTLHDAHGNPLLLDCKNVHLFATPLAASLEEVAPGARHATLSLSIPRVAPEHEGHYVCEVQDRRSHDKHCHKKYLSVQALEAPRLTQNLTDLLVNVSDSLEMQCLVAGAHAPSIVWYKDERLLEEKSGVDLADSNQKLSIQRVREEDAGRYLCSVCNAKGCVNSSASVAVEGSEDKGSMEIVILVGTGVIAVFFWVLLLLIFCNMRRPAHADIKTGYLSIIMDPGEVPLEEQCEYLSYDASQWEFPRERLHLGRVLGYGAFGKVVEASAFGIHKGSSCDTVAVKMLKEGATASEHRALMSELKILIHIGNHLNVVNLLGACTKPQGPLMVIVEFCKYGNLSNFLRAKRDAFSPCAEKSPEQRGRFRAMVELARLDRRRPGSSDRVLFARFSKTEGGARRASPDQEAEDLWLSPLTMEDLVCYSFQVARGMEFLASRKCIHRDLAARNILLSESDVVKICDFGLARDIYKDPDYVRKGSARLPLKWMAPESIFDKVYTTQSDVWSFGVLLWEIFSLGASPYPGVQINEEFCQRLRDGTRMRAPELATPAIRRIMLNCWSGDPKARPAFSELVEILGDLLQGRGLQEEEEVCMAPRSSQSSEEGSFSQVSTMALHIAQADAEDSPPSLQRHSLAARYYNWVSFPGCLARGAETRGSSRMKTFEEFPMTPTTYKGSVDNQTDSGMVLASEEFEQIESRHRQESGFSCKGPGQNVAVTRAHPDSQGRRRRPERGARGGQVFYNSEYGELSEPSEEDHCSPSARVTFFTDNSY

[7] = target: Macrophage colony-stimulating factor 1 receptor (Homo sapiens) (UniProt P07333); settings: at 0.1 µM
Macrophage colony-stimulating factor 1 receptor (Homo sapiens), sequence (P07333 whole entry): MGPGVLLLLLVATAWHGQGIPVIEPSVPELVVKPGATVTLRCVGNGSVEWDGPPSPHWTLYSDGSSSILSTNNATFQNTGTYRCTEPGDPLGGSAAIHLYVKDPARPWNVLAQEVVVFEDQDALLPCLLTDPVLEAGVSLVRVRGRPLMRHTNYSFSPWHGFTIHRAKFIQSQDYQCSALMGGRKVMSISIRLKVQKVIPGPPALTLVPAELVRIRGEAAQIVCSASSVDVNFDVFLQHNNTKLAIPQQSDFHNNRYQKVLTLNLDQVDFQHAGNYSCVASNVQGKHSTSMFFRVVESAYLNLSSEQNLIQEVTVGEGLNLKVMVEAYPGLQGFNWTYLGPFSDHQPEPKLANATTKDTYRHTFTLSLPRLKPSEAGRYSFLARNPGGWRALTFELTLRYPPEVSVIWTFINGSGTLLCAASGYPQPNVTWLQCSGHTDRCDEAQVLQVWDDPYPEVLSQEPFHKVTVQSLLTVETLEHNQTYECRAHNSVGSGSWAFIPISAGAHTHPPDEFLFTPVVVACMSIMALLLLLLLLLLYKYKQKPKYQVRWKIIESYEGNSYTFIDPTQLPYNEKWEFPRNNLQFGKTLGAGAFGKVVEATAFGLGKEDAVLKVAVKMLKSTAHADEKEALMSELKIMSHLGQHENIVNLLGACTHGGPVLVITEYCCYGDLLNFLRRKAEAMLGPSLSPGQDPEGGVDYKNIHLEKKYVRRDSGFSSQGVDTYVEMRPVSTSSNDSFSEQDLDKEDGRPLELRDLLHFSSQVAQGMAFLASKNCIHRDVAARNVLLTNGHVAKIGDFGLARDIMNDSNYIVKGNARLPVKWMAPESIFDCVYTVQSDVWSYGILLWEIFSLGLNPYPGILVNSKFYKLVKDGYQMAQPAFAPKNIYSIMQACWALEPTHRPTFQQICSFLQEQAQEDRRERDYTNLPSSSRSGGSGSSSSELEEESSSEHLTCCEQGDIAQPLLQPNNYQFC

[8] = target: Macrophage colony-stimulating factor 1 receptor (Homo sapiens) (UniProt P07333); settings: at 1 µM
[9] = target: Tyrosine-protein kinase Fyn (Homo sapiens) (UniProt P06241); settings: at 0.1 µM
Tyrosine-protein kinase Fyn (Homo sapiens), sequence (P06241 2-537 limits assumed): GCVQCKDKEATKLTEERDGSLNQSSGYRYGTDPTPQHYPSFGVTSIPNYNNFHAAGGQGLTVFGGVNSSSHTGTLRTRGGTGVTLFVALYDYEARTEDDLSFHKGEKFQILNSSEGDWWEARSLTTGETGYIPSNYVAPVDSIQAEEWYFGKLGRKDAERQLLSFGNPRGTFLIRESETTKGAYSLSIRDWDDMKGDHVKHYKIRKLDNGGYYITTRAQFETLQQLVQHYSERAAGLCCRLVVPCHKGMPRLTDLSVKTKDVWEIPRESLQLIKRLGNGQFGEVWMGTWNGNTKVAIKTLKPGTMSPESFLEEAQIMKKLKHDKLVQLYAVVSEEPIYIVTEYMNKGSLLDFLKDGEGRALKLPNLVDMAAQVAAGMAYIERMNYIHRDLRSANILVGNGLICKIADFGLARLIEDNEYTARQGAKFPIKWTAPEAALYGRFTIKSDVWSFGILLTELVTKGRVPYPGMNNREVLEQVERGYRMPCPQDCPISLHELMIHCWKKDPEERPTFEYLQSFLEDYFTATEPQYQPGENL

[10] = target: Vascular endothelial growth factor receptor 3 (Homo sapiens) (UniProt P35916); settings: at 1 µM

Row | Compound | inhibition [1] [%] | inhibition [2] [%] | inhibition [3] [%] | inhibition [4] [%] | inhibition [5] [%] | inhibition [6] [%] | inhibition [7] [%] | inhibition [8] [%] | inhibition [9] [%] | inhibition [10] [%]
1 | Cc1ccc(NC(=O)c2ccnc(N3CCCC3)c2)cc1-c1ccc(C(=O)NCC2CC2)cc1 | 6.52 | 3.7 | 4.57 | 15.4 | 1.51 | -7.96 | 1.57 | 2.74 | -2.42 | 
2 | CNC(=O)c1cncc(/C=C/c2c(Cl)cccc2Cl)c1 | 5.75 | 3.89 | 7.28 | 17 | -3.57 | -7.73 | 7.17 | 41.1 | 0.89 | 
3 | Fc1cccc(COc2ccc(Nc3ncnc4cc(-c5ccc[nH]5)sc34)cc2Cl)c1 | 9.08 | 3.81 | 3.54 | 9.76 | 1.35 |  | 0.63 | 8.96 | -2.98 | 
4 | CCn1c(-c2nonc2N)nc2cncc(C(=O)N3CCNCC3)c21 | 5.61 | 5.97 | 14.3 | 12.2 | -1.93 | 5.86 | 4.42 | 5.74 | 2.61 | 7.52
5 | CC1=C(C(=O)Nc2ccc3[nH]ncc3c2)C(c2ccc3ccccc3c2)CC(=O)N1 (stereo unspecified) | 2.05 | 2.98 | 1.98 | 5.26 | 1.5 | 1.27 | 7.17 | 2.62 | 2 | 3.27
6 | Cc1cc(O)cc(C)c1/C=C/c1cncc(-c2nn[nH]n2)c1 | 8.64 | 3.41 | 4.38 | 7.11 | -0.25 | -9.76 | 8.02 | 36.1 | 3.99 | 
7 | COc1cc2ncn(-c3cc(OCc4ccccc4C(F)(F)F)c(C(N)=O)s3)c2cc1OC | 58.7 | 93.4 | 96.3 | 7.82 | 14.5 | 6.89 |  |  | -0.99 | 53.1
8 | COc1ccc(COc2ccc(Cc3cnc(N)nc3N)cc2OC)cc1 | -4.1 | 0.21 | 3.71 | -2.66 | -1.91 | -2.95 |  |  | 0.22 | -0.86
9 | COc1cc2ncn(-c3cc(O[C@@H](C)c4ccccc4Cl)c(C(N)=O)s3)c2cc1OC | 38.4 |  |  | 6.36 | 3.92 | 19.7 | 1.84 | 9.87 | 3.53 | 67.6
10 | CCn1c(-c2nonc2N)nc2c(N3CCCC3)nccc21 | 1.67 | 1.87 | -0.08 | 9.05 | -4.08 | 2.79 | -0.51 | 0.02 | -0.01 | 3.38
11 | COc1ccccc1Nc1ncc(-c2ccccc2)o1 | 5.41 | 4.91 | 4.18 | 10.2 | 25.5 | 3.38 | 12 | 53.5 | 4.02 | 9.85
12 | CS(=O)(=O)CCNCc1ccc(-c2ccc3ncnc(Nc4ccc(OCc5cccc(F)c5)c(C(F)(F)F)c4)c3c2)o1 | 10.1 | 3.95 | 3.53 | 12.1 | 4.32 | -0.03 | 0.94 | -0.75 | 1.1 | -1.42
13 | Nc1nc(-c2ccccn2)c(-c2ccc3ncccc3n2)s1 | 6.84 | 2.47 | 2.12 | 4.02 | 8.59 | 1.06 | 2.04 | 4.58 | -1.79 | 2.46
14 | COc1cc2ncn(-c3cc(O[C@H](C)c4ccccc4Cl)c(C(N)=O)s3)c2cc1OC | 91.6 |  |  | 9.01 | 39.6 | 31.8 | 8.07 | 41.9 | 2 | 81.3
15 | COc1cccc(-n2ncc3c(N/N=C/c4cccc(F)c4)ncnc32)c1 | 3.11 | 3.32 | 3.39 | 6.88 | 14.1 | -8.81 | -0.57 | 3.43 | 4.02 | -1.89
16 | Cc1ccc(C(=O)NC2CCCCC2)cc1-c1ccc(C(=O)NCC2CC2)cc1 | -4.93 | 3 | 2.23 | 2.82 | -1.53 | 3.84 | -0.58 | 5.17 | -0.84 | 5.49
17 | NS(=O)(=O)c1ccc(N/N=C2\C(=O)Nc3ccc(C(=O)NCCc4c[nH]cn4)cc32)cc1 | 10.4 | 5.66 | 10.8 | 37.9 | 48 | 6.93 |  | 15.4 | 3.46 | 26.4
18 | CCn1c(-c2nonc2N)nc2c(C#CC(C)(C)O)nc(CN3CCCC3)cc21 | 3.04 | -0.39 | -1.2 | 1.71 | 0.63 | 0.61 | -0.03 | 2.57 | 2.94 | 5.17
